Experiment [1] can be described thus: Primary qHTS for inhibitors of nuclear receptor binding SET domain protein 2 (NSD2) in an isogenic RCH-ACV NSD2 p.E1099K mutant (9B) (AID 1645876). For orientation: Quantitative high-throughput screening tests each substance at several concentrations.
Experiment [2] in a line: Primary qHTS for inhibitors of nuclear receptor binding SET domain protein 2 (NSD2) in an RCH-ACV wild type WT cells (2C) (AID 1645877).

Experimental findings from PubChem BioAssay (NCATS) are described below.

Molecules are shown by their SMILES. Values joined by “and” are separate entries in the source; they are usually repeats but may differ in a detail not shown here. Identical values can stand only once. Inconclusive results are not listed. A number with no mark means an inactive call. Active and inactive are the calls of the source. Calls come from the whole dose curve; as a rule, active = well fitted curve in the direction sought with a large enough effect; inconclusive = small, poorly fitted or top-dose-only effect, or another doubt; inactive = no such curve, though single readings can be large; an effect the other way counts as inactive or inconclusive.
% is set by controls: 0 for no effect and ±100 for the full control effect; potency is the fitted concentration of half-maximal effect.
Note: nearly all actives have a fitted effect of over 70% in size.

As to `CCOC(=O)[C@H](CCc1ccccc1)N[C@@H](C)C(=O)N1C2CCCCC2C[C@H]1C(=O)O` (stereo not given in full), the Potency result in experiment [1] and in experiment [2] was “inactive” throughout.
As for `C[C@@H]1CC[C@]2(C(=O)O)CC[C@]3(C(=O)O)C(=CCC4[C@@]5(C)CC[C@H](O[C@@H]6O[C@@H](C)[C@H](O[C@@H]7O[C@H](CO)[C@@H](O)[C@H](O)[C@H]7O)[C@@H](O)[C@H]6O)C(C)(C)C5CC[C@]43C)C2[C@H]1C` (stereo not given in full), the Potency result in experiment [1] and in experiment [2] was “inactive” in each case.
For `CC1(C)O[C@@H]2C[C@H]3[C@@H]4CCC5=CC(=O)C=C[C@]5(C)[C@H]4[C@@H](O)C[C@]3(C)[C@]2(C(=O)CO)O1`, the Potency entry in experiment [1] was “inactive”. Further, the Potency in experiment [2] was 46.8 nM (active).
In the case of `CCOc1cc2ncc(C#N)c(Nc3ccc(OCc4ccccn4)c(Cl)c3)c2cc1NC(=O)/C=C/CN(C)C`, the Potency in experiment [1] is 282 nM (active) and 1.32 µM (active); in experiment [2], 282 nM (active) and 833 nM (active).
For the compound `C=CC(C)(O)CO[C@@H]1O[C@H](CO)[C@@H](O)[C@H](O)[C@H]1O` (stereo not given in full), the Potency entry in experiment [1] and in experiment [2] was “inactive” each time.
In the case of `CC1=C2C=C(CO)C(CO)CCC2(C)CCC1=O` (stereo not given), the Potency entry in experiment [1] and in experiment [2] was “inactive” in each case.
Consider `C=C1[C@H]2CC[C@]3(O)[C@@](CC[C@@H]4[C@](C)(C(=O)O)CCC[C@]43C)(C2)[C@H]1OC(=O)/C(C)=C\C`, for which the Potency result in experiment [1] and in experiment [2] was “inactive” in each case.
On to `COC(=O)[C@@]1(C)CC[C@]2(C(=O)O[C@@H]3O[C@H](CO)[C@@H](O)[C@H](O)[C@H]3O)CC[C@]3(C)C(=CCC4[C@@]5(C)CC[C@H](O[C@@H]6O[C@H](C(=O)O)[C@@H](O)[C@H](O)[C@H]6O)C(C)(C)C5CC[C@]43C)[C@@H]2C1` (stereo not given in full), for which the activity change, negative = viability loss in experiment [1] was -18.6% [at 9.23 µM]. In addition, the activity change, negative = cell killing in experiment [2] is -26.4% [at 9.23 µM].
Consider `C/C=C1\[C@H](O[C@@H]2O[C@H](CO)[C@@H](O)[C@H](O)[C@H]2O)OC=C(C(=O)OC)[C@H]1CC(=O)OC`, for which the Potency result in experiment [1] and in experiment [2] was “inactive” in each case.
In the case of `CC(=O)N1c2ccccc2C2(O)CC3C(=O)NC(CC(C)C)C(=O)N3C12` (stereo not given), the Potency entry in experiment [1] and in experiment [2] was “inactive” each time.
In the case of `COc1ccccc1CC(C(=O)O)N(C)C(=O)c1ccccc1` (stereo not given), the Potency entry in experiment [1] and in experiment [2] was “inactive” each time.
`C=CC1C(O[C@@H]2O[C@H](CO)[C@@H](O)[C@H](O)[C@H]2O)OC=C(C(=O)OC)C1CC(=O)O` (stereo not given in full): the Potency entry in experiment [1] and in experiment [2] was “inactive” each time.
On to `C/C=C(\C)C(=O)O[C@H]1[C@@H](O[C@]2(COC(=O)CC(C)C)O[C@H](COC(=O)C(C)C)[C@@H](OC(C)=O)[C@@H]2O)O[C@H](COC(C)=O)[C@@H](O)[C@@H]1O`, for which the Potency result in experiment [1] and in experiment [2] was “inactive” in each case.
In the case of `COc1ccc(C(=O)O[C@H]2CC(C)=CC[C@@]3(C)[C@@H](OC(C)=O)C[C@@](O)(C(C)C)[C@H]23)cc1`, the Potency result in experiment [1] and in experiment [2] was “inactive” throughout.
For `COc1cc(COC2OC(CO)C(O)C(O)C2O)cc(OC)c1O` (stereo not given), the Potency entry in experiment [1] and in experiment [2] was “inactive” each time.
For `CC(C)CC(=O)n1cc(C(N)=O)c(=O)cc1C(O)c1ccccc1` (stereo not given), the Potency entry in experiment [1] and in experiment [2] was “inactive” each time.
`CC(=O)OC[C@@]12[C@H](O)C[C@@H](C)[C@]3(C[C@@H](c4ccoc4)OC3=O)[C@H]1C[C@H](O)C[C@]21CO1`: the Potency result in experiment [1] and in experiment [2] was “inactive” throughout.
As to `COc1cc([C@H]2OC[C@@H]3[C@@H](c4ccc(O[C@@H]5O[C@H](CO)[C@@H](O)[C@H](O)[C@H]5O)c(OC)c4)OC[C@]23O)ccc1O`, the Potency result in experiment [1] and in experiment [2] was “inactive” each time.
As to `C=CC1(C)CC2=CCC3C(C)(C(=O)O)CCCC3(C)C2CC1OC(C)=O` (stereo not given), the Potency result in experiment [1] and in experiment [2] was “inactive” each time.
For the compound `CC1(C)CC2C3=CCC4C5(C)CCC(OC6OC(C(=O)O)C(O)C(O)C6OC6OC(CO)C(O)C(O)C6OC6OC(CO)C(O)C(O)C6O)C(C)(CO)C5CCC4(C)C3(C)CCC2(C)C(OC2OCC(O)C(OC3OC(CO)C(O)C(O)C3O)C2O)C1O` (stereo not given), the activity change, negative = viability loss in experiment [1] is -1.65% [at 9.23 µM]. Moreover, the activity change, negative = cell killing in experiment [2] was -4.93% [at 9.23 µM].
For `CC(=O)OC1C=C(C(=O)O)C2(CO)CCC(C)C(C)(CCc3ccoc3)C2C1` (stereo not given), the Potency entry in experiment [1] and in experiment [2] was “inactive” throughout.
For `CCc1nc(C(N)=O)c(Nc2ccc(N3CCC(N4CCN(C)CC4)CC3)c(OC)c2)nc1NC1CCOCC1`, the Potency is 1.13 µM (active) and 2.63 µM (active) in experiment [1]; 1.13 µM (active) and 2.63 µM (active) in experiment [2].
Take `CC(C)(O)C1=CCC23COC(C2)C(O)(C(=O)O)CCC13` (stereo not given): the Potency entry in experiment [1] and in experiment [2] was “inactive” throughout.
Turning to `COc1ccc2c(c1O)OC[C@H]1c3ccc(O)cc3O[C@@H]21`, the Potency entry in experiment [1] and in experiment [2] was “inactive” in each case.
`O=C(O)CCc1cc2ccoc2cc1O[C@@H]1O[C@H](CO[C@@H]2OC[C@](O)(CO)[C@H]2O)[C@@H](O)[C@H](O)[C@H]1O`: the Potency result in experiment [1] and in experiment [2] was “inactive” in each case.
